Like-named read-outs stand apart in the source and are kept apart here.

Common to all, as to set-up: species or system human, MV4-11 + K-562 + COLO205 + SK-N-BE2 + OVCAR-8
For one experiment, the system named is ACVR1B. The conditions noted are these: read-out: apparent Kd; compound concentrations:100 nM and 1000 nM (sheet 'Samples'); n = 1.
Another experiment has as its system SLK. The conditions noted are these: read-out: apparent Kd; compound concentrations:100 nM and 1000 nM (sheet 'Samples'); n = 1.
The next experiment relates to STK10. The conditions noted are these: read-out: apparent Kd; compound concentrations:100 nM and 1000 nM (sheet 'Samples'); n = 1.
A further experiment relates to ACVR2B. The conditions noted are these: read-out: apparent Kd, compound concentrations: 100 nM and 1000 nM (sheet 'Samples'), n = 1.
The next experiment relates to BCR. The conditions noted are these: read-out: apparent Kd; compound concentrations: 100 nM and 1000 nM (sheet 'Samples'), CATDS: 0.13309110379765501; n = 1.
Another experiment has as its system EPHA1. The conditions noted are these: read-out: apparent Kd; compound concentrations: 100 nM and 1000 nM (sheet 'Samples'), CATDS: 0.10065713248800801; n = 1.
The subject of another experiment is GAK. Particulars: read-out: apparent Kd; compound concentrations: 100 nM and 1000 nM (sheet 'Samples'), CATDS: 0.10209993083840201; n = 1.
The subject of a further experiment is PTK6. Particulars: read-out: apparent Kd; compound concentrations: 100 nM and 1000 nM (sheet 'Samples'), CATDS: 9.8392012299874307E-2; n = 1.
For a further experiment, the system named is RET. The conditions noted are these: read-out: apparent Kd; compound concentrations: 100 nM and 1000 nM (sheet 'Samples'), CATDS: 0.106923709019676; n = 1.
In another experiment the test system is RIPK2. The conditions noted are these: read-out: apparent Kd; compound concentrations: 100 nM and 1000 nM (sheet 'Samples'), CATDS: 0.37039480382744999; n = 1.
The test system of the next experiment is RIPK3. Particulars: read-out: apparent Kd; compound concentrations: 100 nM and 1000 nM (sheet 'Samples'), CATDS: 7.5580251546270003E-2; n = 1.
For another experiment, the system named is SIK2. Particulars: read-out: apparent Kd; compound concentrations: 100 nM and 1000 nM (sheet 'Samples'), CATDS: 0.152739498183388; n = 1.
In another experiment the test system is PRKD2. Particulars: read-out: apparent Kd; compound concentrations:100 nM and 1000 nM (sheet 'Samples'); n = 1.
The next experiment deals with PRKD3. The conditions noted are these: read-out: apparent Kd; compound concentrations:100 nM and 1000 nM (sheet 'Samples'); n = 1.
The subject of another experiment is TGFBR1. The conditions noted are these: read-out: apparent Kd; compound concentrations:100 nM and 1000 nM (sheet 'Samples'); n = 1.
The next experiment has as its system T1, DJA1.
T1 construct: gene DNAJA1
The conditions noted are these: read-out: apparent Kd; compound concentrations: 100 nM and 1000 nM (sheet 'Samples'), CATDS: 0.27071673816178898; n = 1.

In a further experiment the test system is PIK3CD. Particulars: read-out: apparent Kd; compound concentrations: 100 nM and 1000 nM (sheet 'Samples'), CATDS: 0.64872041714686801; n = 1.
For another experiment, the system named is FLT3. The conditions noted are these: read-out: apparent Kd; compound concentrations: 100 nM and 1000 nM (sheet 'Samples'), CATDS: 0.189547770315381; n = 1.
The next experiment has as its system FLT4. Particulars: read-out: apparent Kd; compound concentrations: 100 nM and 1000 nM (sheet 'Samples'), CATDS: 0.63854178875025103; n = 1.
In the next experiment the test system is PDGFRB. Particulars: read-out: apparent Kd; compound concentrations: 100 nM and 1000 nM (sheet 'Samples'), CATDS: 0.185767501667575; n = 1.

Turning to `COc1ccc2cc(-c3c(-c4ccncc4)nc(-c4ccc(S(C)=O)cc4C)n3C)ccc2c1` (centres unmarked) [SB-630812], the potency estimated from few doses in the experiment on ACVR1B was 288 nM; in the experiment with SLK, 2250 nM; in the experiment on STK10, 1990 nM.

For the compound `Fc1cc(Cl)ccc1Nc1ccnc2cc(-c3ccc(CN4CCCCC4)o3)ccc12` [GW560116X], the potency estimated from few doses in the experiment with ACVR2B (CATDS: 8.5008478980750105E-2) is 1080 nM; in the experiment with BCR, 359 nM; in the experiment on EPHA1 it was 670 nM; in the experiment with GAK, 646 nM; with PTK6 it was 710 nM; in the experiment with RET it was 577 nM. The potency estimated from few doses is 69.3 nM in the experiment on RIPK2, 1650 nM in the experiment with RIPK3 and 276 nM in the experiment with SIK2.

Turning to `Cc1cccc(-c2nc(C)cc(Nc3ccncc3)n2)n1` [GSK257997A], the potency estimated from few doses in the experiment on ACVR1B was 431 nM; in the experiment on PRKD2, 408 nM; with PRKD3, 1590 nM; in the experiment on TGFBR1, 75.9 nM.

With `Fc1cc(Cl)ccc1Nc1ccnc2cc(I)ccc12` [GW551191X], the results for the potency estimated from few doses in the experiment with ACVR2B (CATDS: 0.26563205076169), with DJA1 and with PIK3CD were 1340 nM, 1260 nM and 203 nM, respectively.

As to `CC(=O)Nc1ccc(COc2ccc(Nc3ccnc4cc(-c5ccccn5)ccc34)cc2)cc1.Cl` [GW440148A], the potency estimated from few doses in the experiment with ACVR2B (CATDS: 0.26489055890019297) is 482 nM; in the experiment with FLT3, 1250 nM; with FLT4 it was 88.5 nM; with PDGFRB it was 1340 nM.

The values above are taken from paper PMC11062922 (Nature Chemical Biology, 2023).
